Here are results for one sequence from article PMC7862700, “An all-to-all approach to the identification of sequence-specific readers for epigenetic DNA modifications on cytosine”.

Assay in all cases: DAPPL (digital affinity profiling via proximity ligation, sequencing); 10 mM Tris-HCl pH 7.5, 50 mM NaCl, 1 mM DTT, 4% glycerol, room temperature, 30 min; GST-TFs on glutathione beads, 16-mer random dsDNA library, 0.1% formaldehyde crosslink after washing; high values mean tight binding
Common to all, as to settings: protein: recombinant; tags: N-terminal GST; dsDNA, one strand shown

The target of one test is T1, FLI1 (Homo sapiens, UniProt Q01543 1-452).
T1 sequence: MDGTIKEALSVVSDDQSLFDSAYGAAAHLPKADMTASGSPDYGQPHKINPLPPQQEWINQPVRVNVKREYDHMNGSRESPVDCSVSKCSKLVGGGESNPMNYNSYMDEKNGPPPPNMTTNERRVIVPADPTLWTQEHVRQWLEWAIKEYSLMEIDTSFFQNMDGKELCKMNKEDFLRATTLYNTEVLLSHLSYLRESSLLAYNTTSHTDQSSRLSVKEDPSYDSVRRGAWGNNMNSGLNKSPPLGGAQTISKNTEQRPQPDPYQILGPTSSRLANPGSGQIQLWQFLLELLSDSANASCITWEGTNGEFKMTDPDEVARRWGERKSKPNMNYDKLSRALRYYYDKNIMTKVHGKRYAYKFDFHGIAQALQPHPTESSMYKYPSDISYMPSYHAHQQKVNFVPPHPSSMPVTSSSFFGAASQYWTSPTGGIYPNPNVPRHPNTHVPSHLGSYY
The method in brief: (§1)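 Beads coated with glutathione captured GST-fused human transcription factors that had been expressed in yeast, and the factors were then given DNA barcodes and pooled with a tag-only sample. The pools were incubated with 200 nmole of a random double-stranded 16-mer DNA library in Tris/NaCl/DTT/glycerol buffer for 30 min at room temperature, washed, crosslinked with 0.1% formaldehyde and proximity-ligated with BsaI/T4 ligase at 37 °C for 1 h. PCR amplification and Illumina NextSeq500 sequencing came last. Binding signal is each hexamer's read frequency for a factor divided by its frequency for the tag-only sample.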

A further test deals with T2, ELK1 (Homo sapiens, UniProt P19419 1-428).
T2 sequence: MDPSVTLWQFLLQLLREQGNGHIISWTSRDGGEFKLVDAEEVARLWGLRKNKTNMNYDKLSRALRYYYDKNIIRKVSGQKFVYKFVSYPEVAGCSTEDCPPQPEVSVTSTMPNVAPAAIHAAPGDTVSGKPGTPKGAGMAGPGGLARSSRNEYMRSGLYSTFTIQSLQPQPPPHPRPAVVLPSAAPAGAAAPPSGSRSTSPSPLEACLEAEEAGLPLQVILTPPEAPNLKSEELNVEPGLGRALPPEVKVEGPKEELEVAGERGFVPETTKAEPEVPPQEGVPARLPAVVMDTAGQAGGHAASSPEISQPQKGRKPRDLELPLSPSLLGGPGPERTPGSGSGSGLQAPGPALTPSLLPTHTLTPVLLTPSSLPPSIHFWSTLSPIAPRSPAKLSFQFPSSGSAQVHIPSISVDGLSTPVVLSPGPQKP
The method in brief: as §1

Another test has as its target T3, GABPA (Homo sapiens, UniProt Q06546 1-454).
T3 sequence: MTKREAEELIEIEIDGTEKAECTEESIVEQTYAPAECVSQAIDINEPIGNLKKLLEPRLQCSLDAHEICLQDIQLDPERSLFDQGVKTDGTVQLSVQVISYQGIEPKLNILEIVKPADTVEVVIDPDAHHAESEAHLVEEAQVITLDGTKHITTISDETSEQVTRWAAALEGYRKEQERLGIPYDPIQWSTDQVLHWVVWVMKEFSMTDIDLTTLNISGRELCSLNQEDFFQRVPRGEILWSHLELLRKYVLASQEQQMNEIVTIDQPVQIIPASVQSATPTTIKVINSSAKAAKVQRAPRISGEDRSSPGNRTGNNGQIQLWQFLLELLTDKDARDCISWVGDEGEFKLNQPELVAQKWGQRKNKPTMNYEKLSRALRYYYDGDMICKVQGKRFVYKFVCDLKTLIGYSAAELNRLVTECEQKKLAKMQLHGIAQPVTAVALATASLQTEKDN
The method in brief:
as §1

The target of the next test is T4, ERG (Homo sapiens, UniProt P11308 1-479).
T4 sequence: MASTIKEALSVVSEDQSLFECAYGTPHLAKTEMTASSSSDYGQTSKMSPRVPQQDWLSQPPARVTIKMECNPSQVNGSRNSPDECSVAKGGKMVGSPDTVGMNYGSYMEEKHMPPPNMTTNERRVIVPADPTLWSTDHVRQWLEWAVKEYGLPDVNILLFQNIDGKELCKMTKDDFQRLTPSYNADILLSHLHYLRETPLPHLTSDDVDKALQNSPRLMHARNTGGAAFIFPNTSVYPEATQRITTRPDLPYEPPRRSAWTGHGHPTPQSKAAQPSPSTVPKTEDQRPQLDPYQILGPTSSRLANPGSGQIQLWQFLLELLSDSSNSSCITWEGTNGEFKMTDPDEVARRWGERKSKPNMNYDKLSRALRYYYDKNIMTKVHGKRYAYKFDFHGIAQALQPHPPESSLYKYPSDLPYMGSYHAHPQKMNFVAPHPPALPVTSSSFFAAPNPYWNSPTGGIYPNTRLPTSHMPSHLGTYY
The method in brief: as §1

The target of another test is ELF1 (Homo sapiens, UniProt P32519 1-619). The gist of the method:
as §1

The target of another test is T5, EHF (Homo sapiens, UniProt Q9NZC4 1-300).
T5 sequence: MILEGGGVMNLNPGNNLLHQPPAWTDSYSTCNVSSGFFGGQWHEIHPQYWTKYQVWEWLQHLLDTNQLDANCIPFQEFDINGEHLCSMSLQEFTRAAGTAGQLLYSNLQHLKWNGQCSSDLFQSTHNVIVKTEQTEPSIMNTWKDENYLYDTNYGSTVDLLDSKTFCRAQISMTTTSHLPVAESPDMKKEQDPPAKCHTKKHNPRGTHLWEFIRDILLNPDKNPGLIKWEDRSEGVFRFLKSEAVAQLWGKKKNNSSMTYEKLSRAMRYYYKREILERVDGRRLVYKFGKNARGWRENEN
The gist of the method:
as §1

The target of the next test is SPI1 (Homo sapiens, UniProt P17947 1-270). The gist of the method:
as §1

The next test concerns the target T6, ELK3 (Homo sapiens, UniProt P41970 1-407).
T6 sequence: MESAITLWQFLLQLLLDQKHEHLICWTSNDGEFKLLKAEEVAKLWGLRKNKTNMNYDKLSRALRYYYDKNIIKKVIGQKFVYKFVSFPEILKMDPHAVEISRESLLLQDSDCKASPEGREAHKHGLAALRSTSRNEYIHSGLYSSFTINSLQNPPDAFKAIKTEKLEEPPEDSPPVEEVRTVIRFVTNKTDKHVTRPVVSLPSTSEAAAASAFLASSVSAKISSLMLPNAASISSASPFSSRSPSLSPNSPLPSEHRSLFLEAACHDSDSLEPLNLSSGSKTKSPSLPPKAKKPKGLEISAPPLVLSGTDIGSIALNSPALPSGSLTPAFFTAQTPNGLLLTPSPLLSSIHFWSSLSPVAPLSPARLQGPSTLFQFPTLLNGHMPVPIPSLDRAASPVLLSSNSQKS
The method in brief: as §1

A further test has as its target T7, FEV (Homo sapiens, UniProt Q99581 1-238).
T7 sequence: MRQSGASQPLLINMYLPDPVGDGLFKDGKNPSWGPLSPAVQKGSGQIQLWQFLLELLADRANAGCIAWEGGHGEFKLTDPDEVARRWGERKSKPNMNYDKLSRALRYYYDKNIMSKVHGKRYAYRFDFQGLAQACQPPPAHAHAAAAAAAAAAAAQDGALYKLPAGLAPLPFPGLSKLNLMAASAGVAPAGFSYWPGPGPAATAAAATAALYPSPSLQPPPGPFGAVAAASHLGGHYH
The method in brief: as §1

Another test addresses ETV5 (Homo sapiens, UniProt P41161 1-510). The gist of the method: as §1
Another test addresses T8, SPIC (Homo sapiens, UniProt Q8N5J4 1-248).
T8 sequence: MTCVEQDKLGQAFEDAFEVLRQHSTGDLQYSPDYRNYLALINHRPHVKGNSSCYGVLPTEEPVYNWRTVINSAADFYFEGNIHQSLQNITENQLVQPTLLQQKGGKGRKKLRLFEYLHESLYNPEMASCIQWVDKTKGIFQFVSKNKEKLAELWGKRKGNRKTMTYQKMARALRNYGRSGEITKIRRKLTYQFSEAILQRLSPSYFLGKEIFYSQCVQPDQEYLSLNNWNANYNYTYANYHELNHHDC
The method in brief: as §1

Another test addresses ELF4 (Homo sapiens, UniProt Q99607 1-663). The gist of the method: as §1
The target in the next test is ETV1 (Homo sapiens, UniProt P50549 1-477). The gist of the method: as §1
The next test addresses T9, ERF (Homo sapiens, UniProt P50548 1-548).
T9 sequence: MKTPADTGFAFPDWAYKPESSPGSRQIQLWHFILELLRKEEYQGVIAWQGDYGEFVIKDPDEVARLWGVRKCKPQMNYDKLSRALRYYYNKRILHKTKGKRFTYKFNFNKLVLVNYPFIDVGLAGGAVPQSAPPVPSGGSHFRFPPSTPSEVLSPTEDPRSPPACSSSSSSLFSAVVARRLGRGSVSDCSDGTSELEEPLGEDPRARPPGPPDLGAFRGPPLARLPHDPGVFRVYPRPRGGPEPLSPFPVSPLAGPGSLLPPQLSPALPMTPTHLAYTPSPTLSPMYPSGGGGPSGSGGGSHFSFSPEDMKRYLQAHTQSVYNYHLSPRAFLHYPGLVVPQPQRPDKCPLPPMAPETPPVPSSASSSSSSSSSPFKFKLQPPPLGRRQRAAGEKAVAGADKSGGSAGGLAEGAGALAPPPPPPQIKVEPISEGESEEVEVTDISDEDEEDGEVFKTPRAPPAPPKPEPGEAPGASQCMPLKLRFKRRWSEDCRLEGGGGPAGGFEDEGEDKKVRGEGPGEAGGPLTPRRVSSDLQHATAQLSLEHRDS
The method in brief:
as §1

The target in another test is T10, ETV3L (Homo sapiens, UniProt Q6ZN32 1-361).
T10 sequence: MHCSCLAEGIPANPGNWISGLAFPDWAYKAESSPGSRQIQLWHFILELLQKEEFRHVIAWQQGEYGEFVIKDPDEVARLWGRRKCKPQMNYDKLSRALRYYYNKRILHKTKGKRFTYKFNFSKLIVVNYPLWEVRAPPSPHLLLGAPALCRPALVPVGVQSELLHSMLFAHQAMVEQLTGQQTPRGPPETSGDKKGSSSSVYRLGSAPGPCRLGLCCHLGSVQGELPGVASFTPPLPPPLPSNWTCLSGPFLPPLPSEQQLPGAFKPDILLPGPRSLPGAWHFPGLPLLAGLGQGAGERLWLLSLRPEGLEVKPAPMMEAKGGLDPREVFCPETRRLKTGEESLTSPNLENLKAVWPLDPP
The gist of the method:
as §1

The target in the next test is T11, ETS2 (Homo sapiens, UniProt P15036 1-469).
T11 sequence: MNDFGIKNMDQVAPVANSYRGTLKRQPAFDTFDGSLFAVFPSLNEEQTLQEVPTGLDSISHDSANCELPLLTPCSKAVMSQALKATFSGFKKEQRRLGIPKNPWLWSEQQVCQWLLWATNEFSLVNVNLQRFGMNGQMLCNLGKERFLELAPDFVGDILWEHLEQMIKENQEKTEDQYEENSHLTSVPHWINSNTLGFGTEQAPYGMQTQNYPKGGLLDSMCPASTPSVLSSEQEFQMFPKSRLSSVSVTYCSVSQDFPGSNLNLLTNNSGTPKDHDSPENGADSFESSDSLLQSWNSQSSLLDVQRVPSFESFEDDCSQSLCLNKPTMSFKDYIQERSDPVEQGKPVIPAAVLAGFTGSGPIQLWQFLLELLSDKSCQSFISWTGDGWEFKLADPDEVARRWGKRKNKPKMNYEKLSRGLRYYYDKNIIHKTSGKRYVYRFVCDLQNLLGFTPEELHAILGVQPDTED
The method in brief: as §1

For the next test, the target named is T12, ELF5 (Homo sapiens, UniProt Q9UKW6-2 1-255).
T12 sequence: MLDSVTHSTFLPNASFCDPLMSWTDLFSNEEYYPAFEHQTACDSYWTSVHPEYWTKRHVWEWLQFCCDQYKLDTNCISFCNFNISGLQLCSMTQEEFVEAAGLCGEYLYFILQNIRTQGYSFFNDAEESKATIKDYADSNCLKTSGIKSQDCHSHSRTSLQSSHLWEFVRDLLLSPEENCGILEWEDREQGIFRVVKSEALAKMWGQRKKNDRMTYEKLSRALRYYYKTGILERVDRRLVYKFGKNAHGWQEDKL
The method in brief:
as §1

For a further test, the target named is T13, ETV3 (Homo sapiens, UniProt P41162-2 1-143).
T13 sequence: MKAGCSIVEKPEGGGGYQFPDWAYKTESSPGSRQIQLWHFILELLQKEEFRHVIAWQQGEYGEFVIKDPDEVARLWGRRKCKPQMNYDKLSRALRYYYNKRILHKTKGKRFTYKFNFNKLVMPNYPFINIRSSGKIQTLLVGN
The method in brief:
as §1

A further test has as its target ETV6 (Homo sapiens, UniProt P41212 1-452). The gist of the method: as §1

Chain of ELF1 (P32519 whole entry): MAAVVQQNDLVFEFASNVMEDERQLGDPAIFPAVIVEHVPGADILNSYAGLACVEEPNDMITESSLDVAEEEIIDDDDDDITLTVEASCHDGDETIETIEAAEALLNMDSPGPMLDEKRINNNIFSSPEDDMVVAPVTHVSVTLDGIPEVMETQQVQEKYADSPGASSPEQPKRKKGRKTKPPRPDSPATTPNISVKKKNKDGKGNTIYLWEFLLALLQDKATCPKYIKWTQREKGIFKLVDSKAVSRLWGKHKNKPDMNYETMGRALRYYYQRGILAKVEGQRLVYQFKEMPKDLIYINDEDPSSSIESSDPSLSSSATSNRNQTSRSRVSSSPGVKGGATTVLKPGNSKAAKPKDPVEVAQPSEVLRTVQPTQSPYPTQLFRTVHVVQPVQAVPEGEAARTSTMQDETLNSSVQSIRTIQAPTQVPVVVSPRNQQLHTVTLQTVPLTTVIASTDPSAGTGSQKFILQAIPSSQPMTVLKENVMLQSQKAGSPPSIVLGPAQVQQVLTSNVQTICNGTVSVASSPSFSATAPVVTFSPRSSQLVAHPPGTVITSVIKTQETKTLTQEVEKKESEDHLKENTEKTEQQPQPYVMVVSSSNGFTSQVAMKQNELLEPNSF
Chain of ETV1 (P50549 whole entry): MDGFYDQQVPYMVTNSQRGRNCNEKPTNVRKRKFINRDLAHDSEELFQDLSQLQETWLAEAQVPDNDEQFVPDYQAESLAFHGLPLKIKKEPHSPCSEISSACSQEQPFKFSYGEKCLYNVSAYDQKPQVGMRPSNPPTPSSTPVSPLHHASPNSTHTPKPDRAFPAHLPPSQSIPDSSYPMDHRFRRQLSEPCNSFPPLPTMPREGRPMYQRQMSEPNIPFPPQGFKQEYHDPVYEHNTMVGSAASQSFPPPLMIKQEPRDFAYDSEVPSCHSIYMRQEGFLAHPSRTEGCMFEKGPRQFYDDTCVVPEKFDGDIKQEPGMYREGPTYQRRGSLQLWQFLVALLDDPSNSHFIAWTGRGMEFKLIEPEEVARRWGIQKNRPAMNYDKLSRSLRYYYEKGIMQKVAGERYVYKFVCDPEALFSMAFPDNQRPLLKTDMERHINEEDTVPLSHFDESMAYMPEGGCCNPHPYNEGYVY
Chain of ETV5 (P41161 whole entry): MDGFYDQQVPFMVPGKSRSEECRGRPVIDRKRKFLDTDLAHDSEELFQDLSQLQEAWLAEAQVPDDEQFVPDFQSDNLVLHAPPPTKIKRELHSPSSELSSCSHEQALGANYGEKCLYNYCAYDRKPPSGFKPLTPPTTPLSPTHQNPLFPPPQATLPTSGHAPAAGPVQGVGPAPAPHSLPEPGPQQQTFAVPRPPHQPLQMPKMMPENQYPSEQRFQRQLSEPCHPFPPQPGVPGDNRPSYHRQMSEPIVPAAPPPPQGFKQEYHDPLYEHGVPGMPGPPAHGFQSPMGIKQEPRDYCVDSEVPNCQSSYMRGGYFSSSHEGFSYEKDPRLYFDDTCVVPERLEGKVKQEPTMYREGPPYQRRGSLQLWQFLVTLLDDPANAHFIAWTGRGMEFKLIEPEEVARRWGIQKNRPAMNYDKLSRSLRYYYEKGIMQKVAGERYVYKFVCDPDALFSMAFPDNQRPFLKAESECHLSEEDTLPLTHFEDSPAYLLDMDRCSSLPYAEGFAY
Chain of ETV6 (P41212 whole entry): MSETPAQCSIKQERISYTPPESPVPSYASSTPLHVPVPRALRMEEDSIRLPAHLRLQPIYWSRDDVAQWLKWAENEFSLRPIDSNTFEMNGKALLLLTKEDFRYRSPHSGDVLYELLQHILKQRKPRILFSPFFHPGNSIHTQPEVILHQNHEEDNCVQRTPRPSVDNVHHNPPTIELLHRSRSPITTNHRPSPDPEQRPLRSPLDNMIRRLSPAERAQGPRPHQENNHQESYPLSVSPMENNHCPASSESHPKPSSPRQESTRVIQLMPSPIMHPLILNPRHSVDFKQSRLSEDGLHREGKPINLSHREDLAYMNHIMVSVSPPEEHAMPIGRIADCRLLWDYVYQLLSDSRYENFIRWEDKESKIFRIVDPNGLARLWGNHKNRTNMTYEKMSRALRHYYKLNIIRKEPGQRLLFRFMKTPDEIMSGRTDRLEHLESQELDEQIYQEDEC
Chain of ELF4 (Q99607 whole entry): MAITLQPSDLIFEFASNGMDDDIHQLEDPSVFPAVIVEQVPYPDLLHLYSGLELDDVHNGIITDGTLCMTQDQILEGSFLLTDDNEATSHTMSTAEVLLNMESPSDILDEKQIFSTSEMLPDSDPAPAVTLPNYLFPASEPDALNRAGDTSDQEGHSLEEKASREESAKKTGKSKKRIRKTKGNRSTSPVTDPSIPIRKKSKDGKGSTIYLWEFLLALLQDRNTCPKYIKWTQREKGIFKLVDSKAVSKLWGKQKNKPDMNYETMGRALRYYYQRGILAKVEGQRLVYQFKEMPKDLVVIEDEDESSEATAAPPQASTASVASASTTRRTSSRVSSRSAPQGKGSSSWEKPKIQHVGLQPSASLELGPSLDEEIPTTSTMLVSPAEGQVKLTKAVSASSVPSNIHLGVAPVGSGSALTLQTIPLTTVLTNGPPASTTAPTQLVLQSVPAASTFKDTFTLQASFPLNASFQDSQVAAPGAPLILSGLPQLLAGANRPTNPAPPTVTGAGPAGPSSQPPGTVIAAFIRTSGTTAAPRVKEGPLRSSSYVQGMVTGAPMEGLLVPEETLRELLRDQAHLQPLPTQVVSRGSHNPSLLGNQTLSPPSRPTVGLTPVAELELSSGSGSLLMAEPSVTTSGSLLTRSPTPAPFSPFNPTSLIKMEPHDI

In the case of GCCGCC, the binding signal with FLI1 was 1.21 fold enrichment (6-mer frequency, TF over GST control); in the test with ELK1 it was 1.1 fold enrichment (6-mer frequency, TF over GST control); in the test with GABPA, 1.16 fold enrichment (6-mer frequency, TF over GST control); in the test with ERG it was 1.02 fold enrichment (6-mer frequency, TF over GST control); in the test with ELF1 it was 1 fold enrichment (6-mer frequency, TF over GST control); with EHF, 1.05 fold enrichment (6-mer frequency, TF over GST control). For the same sequence, the binding signal is 1.13 fold enrichment (6-mer frequency, TF over GST control) with SPI1; 1.15 fold enrichment (6-mer frequency, TF over GST control) in the test with ELK3; 1.05 fold enrichment (6-mer frequency, TF over GST control) in the test with FEV; 1.04 fold enrichment (6-mer frequency, TF over GST control) in the test with ETV5; 1.03 fold enrichment (6-mer frequency, TF over GST control) in the test with SPIC; 1.08 fold enrichment (6-mer frequency, TF over GST control) in the test with ELF4. The binding signal with ETV1 was 1.12 fold enrichment (6-mer frequency, TF over GST control); in the test with ERF, 1.03 fold enrichment (6-mer frequency, TF over GST control); with ETV3L it was 1 fold enrichment (6-mer frequency, TF over GST control); with ETS2, 1.01 fold enrichment (6-mer frequency, TF over GST control); with ELF5, 1.01 fold enrichment (6-mer frequency, TF over GST control); with ETV3 it was 1.11 fold enrichment (6-mer frequency, TF over GST control). Also, the binding signal with ETV6 was 1.02 fold enrichment (6-mer frequency, TF over GST control).
